Experimental data taken from PubChem BioAssay (NCI).
This is part of a sample that, as a whole, favours compounds with a hit. Of some 83,000 tested, about 20% had one in any assay.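 For each line, cells grew in 96-well plates with the test compound present at a single concentration for 48 hours.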 Calls of active or inactive are those of the source. How the source made its calls: active means growth percent below 10; inactive means the rest.

The compounds below were run on MDA-MB-468 breast (assay: NCI-60 one-dose screen, 48 h (100 = growth as untreated, 0 = no growth, -100 = all killed)). Details: 10 µM unless noted.

Structure (SMILES)	growth
CN(C)c1ccc2nc3ccc(=[N+](C)C)c([N+](=O)[O-])c-3sc2c1	0.864% (active)
Clc1cccc(-c2cc(-c3ccc4c(c3)OCCO4)[nH]n2)c1	6.54% [25 µM] (active)
CC1(C)CC(=O)C2=C(C1)N(c1ccc(OC(F)(F)F)cc1)C(N)=C(C#N)C2c1ccc(Cl)cc1 (centres undefined)	93.1% (inactive)
O=C(Nc1cccc2[nH]c(C(F)(F)F)nc12)c1ccc(-n2cnnn2)cc1	80% (inactive)
O=C(CCN1CCCC1)Nc1ccc2c(NCc3ccccc3)c3ccccc3nc2c1	-37.1% (active)
COc1ccc(Nn2c(SCC(=O)Nc3nc(-c4ccc(Cl)cc4)cs3)nc(C)c2C)cc1	26.2% (inactive)
Nc1ccccc1NC(=O)CCCCCCC(=O)Nc1ccc2c(c1)/C(=C/c1ccc[nH]1)C(=O)N2	32.9% (inactive)
CC(NNC(=S)N1CCCCCC1)c1ccc2ccccc2n1 (centres undefined)	30.3% (inactive)
NS(=O)(=O)Oc1ccc(-c2sc3cc(O)ccc3c2C(=O)c2ccc(OCCN3CCCCC3)cc2)cc1	95.1% (inactive)
COc1ccc(/C(=N\N=C(N)N)c2ccc(Cl)cc2)cc1OC	52.8% (inactive)
CCC(CC)NCCCCCNc1cc(OC)cc2cccnc12	57.8% (inactive)
O=C(Cn1c(=O)sc2nc3ccccc3nc21)Nc1ncc(Cc2cccc(Cl)c2Cl)s1	107% (inactive)
C[C@H]1[C@H]2C3=CC[C@@H]4[C@@]5(C)C/C(=C/c6ccco6)C(=O)C(C)(C)[C@@H]5CC[C@@]4(C)[C@]3(C)CC[C@@]2(C(=O)N2CCOCC2)CC[C@@H]1C	59.5% (inactive)
Cc1cc(Cl)ccc1Nc1nc(C(F)(F)F)ccc1C(=O)N/N=C/c1ccccc1Cl	6.05% (active)
NC(=Nc1ccccc1)SCCCSC(N)=Nc1ccccc1	85.8% (inactive)
N=C(N)c1ccc(-c2ccc(-c3cncc4ccccc34)s2)cc1F	-90.6% (active)
COc1ccc2[nH]cc(/C=N/Nc3ccnc4cc(Cl)ccc34)c2c1	-80.8% (active)
O=C(Nc1nc(-c2ccccc2)cc(-c2ccc(Cl)cc2)n1)c1ccncc1	106% (inactive)
COc1cc(-c2n/c(=C\c3c(O)[nH]c4ccccc34)cc3c2=Nc2ccccc2-3)cc(OC)c1OC	5.24% (active)
COc1cc2nccc(Oc3ccc(NC(=O)C4(C(=O)Nc5c(F)cc(F)cc5F)CC4)cc3)c2cc1Oc1ccc(N)cn1	33.3% (inactive)

Structure (SMILES)	growth
O=c1oc2ccc(I)cc2c(=O)n1-c1ccc(Br)cc1F	-2.16% (active)
O=c1cc(-c2ccccc2)oc2c(O)c(O)ccc12	79.5% (inactive)
Brc1ccc(-n2cc(-c3nn[nH]n3)c(-c3cccs3)n2)cc1	92.4% (inactive)
COc1ccc2cnc(N)c(C#Cc3cc(C(=O)Nc4ccc(CN5CCN(C)CC5)c(C(F)(F)F)c4)cnc3C)c2c1	91.2% (inactive)
COc1cc(OC)c2sc(-c3ccc(-n4cncc4-c4cc(OC)c(OC)c(OC)c4)cc3)nc2c1	43.5% (inactive)
O=C1Nc2ccccc2/C1=C/C(=O)c1ccc(N2CCCC2)cc1	5.3% (active)
NNC(=O)Cc1ccccc1	92.3% (inactive)
CC(=O)n1cc([C@H]2CC[C@H](c3cn(C(C)=O)c4ccccc34)c3c2[nH]c2ccccc32)c2ccccc21	92.9% (inactive)
O=C(CCl)Nc1ccc2c(Nc3cc(O)ccc3Cl)ncnc2c1	-61.7% (active)
O=C1NC(=O)c2cc([N+](=O)[O-])cc3cccc1c23	91% (inactive)
O=C(O)c1ccc(NC(=O)c2cccc(Nc3ccnc(C(F)(F)F)c3)c2)cc1	108% (inactive)
COCCOc1cc2ncnc(N3CCN(c4ncc(S(=O)(=O)N5CCCCC5)cn4)CC3)c2cc1OCCOC	75.3% (inactive)
CSc1nc2sc3cc(Cl)ccc3n2c(=N)c1C#N	-45% (active)
O=C(Nc1cccc(C(F)(F)F)c1)Nc1cccc(C(F)(F)F)c1	-6.39% (active)
C=C(C)[C@@H]1CC[C@]2(C(=O)OC)CC[C@]3(C)[C@H](CC[C@@H]4[C@@]5(C)C/C(=C/NC(N)=S)C(=O)C(C)(C)[C@@H]5CC[C@]43C)[C@@H]12	103% (inactive)
CC(=NNc1ncnc2ccccc12)c1ccc(S(C)(=O)=O)cc1	103% (inactive)
COc1cc(OC)cc(C(=O)Nc2sc3c(c2C(N)=O)CCC(=O)C3)c1	37.1% (inactive)
C=CCNCCC#N	98.1% (inactive)
Cc1cc(C)c2c(N)c3cccc(C)c3nc2n1	-54.4% (active)
